In PubChem BioAssay AID603 (National Center for Advancing Translational Sciences (NCATS), 2007):
Screen size: about 71,000 compounds; about 180 (0.25%) were called active. The call rests on the fitted dose curve; in most records, active means well fitted curve in the direction sought with a large enough effect; inconclusive means small, poorly fitted or top-dose-only effect; inactive means flat fitted curve, though single readings scatter. What follows is part of a selection rich in actives, with near analogues and random picks from the rest.

Each compound was assayed on DNA polymerase III holoenzyme (E. coli) (assay: qHTS Assay for Inhibitors of DNA Polymerase III Holoenzyme System). Conditions: reconstituted DNA polymerase III holoenzyme replication, biochemical; series mostly up to 57.1 µM; activity change, negative = inhibition: at the top concentration.
Procedure: NIH Molecular Libraries Screening Centers Network [MLSCN]
NIH Chemical Genomics Center [NCGC]
Assay Provider: Charles McHenry, University of Colorado
E. coli DNA polymerase III holoenzyme complex was assayed for DNA production by fluorescent detection of the double-stranded DNA product with PicoGreen dye. The holoenzyme complex was reconstituted from the following purified protein components: DNA Polymerase III, beta subunit processivity factor, SSB single-stranded DNA binding protein, and Primase. Single-stranded, circular M13Gori was used as a substrate with dNTPs and NTPs also supplied to the substrate reagent. Compounds from the NCGC collection were incubated with the holoenzyme mixture for 15 min at room temperature to allow binding to occur, and then the reaction was started by the addition of substrate. After 30 min incubation at room temperature, PicoGreen solution containing EDTA was added to stop the reaction and to visualize the double-stranded DNA produced. Reaction progress was measured in a ViewLux CCD imager in fluorescence intensity mode by using 480 nm excitation and 540 nm emission filter set.
NCGC Assay Protocol Summary:
Buffer. 50 mM Hepes-KOH, pH 7.5, 5 % Glycerol, 0.02% NP40, 30 mM potassium;
glutamate, 1.5 mM Magnesium Acetate, 16 uM TCEP.
Buffer in columns 3 and 4 as negative control (no enzyme).
Substrate solution: 5 uM each dATP, dGTP, dCTP and TTP, 50 uM each GTP, CTP, UTP and 200 uM ATP, 1.4 nM M13gori (final concentrations).
Enzyme: 154 nM SSB, 2 nM Primase, 1 nM Beta, 0.35 nM Pol III (final concentrations).
PicoGreen/EDTA: 10 mM Tris-HCl, 10 mM EDTA, 5 uM PicoGreen (final concentrations).
Control titration: ChemBridge 5805060 (from 10 mM, then 1:2, in duplicate) was pin-transferred to upper half of column 2.
Three uL of holoenzyme mixture were dispensed to 1536-well Greiner black solid bottom plates. Compounds and controls (23 nL) were transferred via Kalypsys PinTool. The plates were incubated for 15 min at room temperature, and then 1 uL of substrate solution was added to start the reaction. After room temperature incubation for 35 minutes, 1 uL of PicoGreen solution was added to each well and the plates were read 480 nm excitation and 540 nm emission using ViewLux (Perkin-Elmer) High-throughput CCD imager and fluorescence protocol settings.
Keywords: NIH Roadmap, MLSCN, MLI, MLSMR, qHTS, NCGC, DNA Polymerase III, DNAPol3, DNAPoly3, DNA replication targets
On the % scale 0 is the no-effect control and ±100 the full control effect.

Activity change, negative = inhibition, inactive:
CCOC(=O)N1CCN(C(=O)COc2ccc(Br)cc2)CC1 0.2% [at 11.4 µM]
COc1ccc2[nH]cc(CCNc3cc(-c4ccccc4CN(C)C)ncn3)c2c1 -2.7%
COc1cccc(-c2cc3nc4c(c(N5CCC6(CC5)OCCO6)n3n2)CCCC4)c1 -4.6%
N#Cc1cccc(-c2ccc3ncnc(NCc4cccs4)c3c2)c1 -0.5%
CC(=O)O[C@]1(C(C)=O)CC[C@@H]2[C@@H]3C=C(C)C4=CC(=O)CC[C@@]4(C)[C@H]3CC[C@]21C 1% [at 25.6 µM]
O=C(CSc1nnc(-c2ccncc2)n1C1CCCCC1)Nc1ccccc1 -3%
Cc1cc(C)cc(NC(=O)C2CCN(c3nc(C)cc(C)n3)CC2)c1 -1.5%
CCn1c(CSc2ncccn2)nnc1SCC(=O)N1c2ccccc2CC1C (centres undefined) -3.1%
O=C(NCc1ccccn1)c1cc2ccccc2oc1=O -6.4%
c1ccc2nc(C3=NCCN3)cnc2c1 -3.7%
CCOc1ccc(-c2nnc3ccc(SC)nn23)cc1 -4.6%
O=C(Nc1c(-c2ccccc2)nc2c(Br)cc(Br)cn12)c1ccco1 -2%
O=C(CN1CCOc2ccccc21)N1CCC(Cc2ccccc2)CC1 0.5%
O=C1CN(C(=O)COC(=O)C2CC(=O)N(Cc3ccco3)C2)c2ccccc2N1 (centres undefined) -5.6%
COc1ccc(N2C(=O)c3cccc4cccc(c34)C2=O)nn1 -4.7%
COC(=O)[C@@]1(Cc2ccc(F)cc2)[C@@H]2[C@@H](CC(=O)[C@H]2CC(=O)C(=O)N2CCCC2)CN1C(=O)c1ccccc1 -11.1%
CC(C)(C)[Si](OCC[C@@H]1C[C@@]1(C)[C@@H](NP(=O)(c1ccccc1)c1ccccc1)c1ccccc1)(c1ccccc1)c1ccccc1 2.2%
COC(=O)[C@@]1(Cc2ccc(F)cc2)[C@H]2c3cc(C(=O)N4CCCC4)n(C[C@H](O)CO)c3C[C@H]2CN1C(=O)c1ccccc1 0.9%
c1ccc(CSCCc2ccncc2)cc1 -2.4% [at 11.4 µM]
CS(=O)(=O)N1CCC2(CC1)CN(c1ccncc1)C2 -4.4%
CCCC(=O)Nc1c(O)c2ccccc2[nH]c1=O 1.8%
CCCCCCN(C(=O)CCCCCN1C(=O)NC(c2ccc(C(F)(F)F)cc2)C(C(=O)OCc2ccccc2)=C1C)C(C(=O)NCCCC)c1ccc(OCC(=O)OC)c(C(=O)OC)c1 (centres undefined) -2.4%
CCCC[C@@H]1C[C@H]1C(NC(=O)c1ccco1)c1ccc(C(=O)OC)cc1 (some centres undefined) -5.4%
CN(C)CCCn1c2ccccc2c2cnccc21 -9.9% [at 11.4 µM]
C[C@@H]1O[C@@H](O[C@@H]2[C@@H](O)[C@H](OCCc3ccc(O)c(O)c3)O[C@H](CO[C@@H]3O[C@H](CO)[C@@H](O)[C@H](O)[C@H]3O)[C@H]2OC(=O)/C=C/c2ccc(O)c(O)c2)[C@H](O)[C@H](O)[C@H]1O 4.8%
CCN(CC)S(=O)(=O)c1ccc(NC(=O)CN(c2cccc(F)c2)S(C)(=O)=O)cc1 -3.6%
CCc1nnc(NS(=O)(=O)c2ccc(NS(=O)(=O)c3ccccc3)cc2)s1 -14.1%
CN(C)c1ncc2nc(-c3ccc(F)cc3)c(=O)n(Cc3ccc(F)cc3)c2n1 -10.5%
O=C(Nc1c2c(nn1-c1ccc(F)cc1)CS(=O)C2)C12CC3CC(CC(C3)C1)C2 (centres undefined) -4%
O=C(NCCCN1CCCCCC1)c1ccc(N2CCCC2=O)cc1 -2.7%
O=C1c2ccccc2C(=O)N1CCCSc1ccccc1 -7.1% [at 11.4 µM]
COc1ccc(N)c(OC)c1 2.6%
CCCOC(=O)Cc1c(O)c2ccccc2[nH]c1=O 2.4%
O=C(c1cc(C(F)(F)F)cc(C(F)(F)F)c1)N1CCC2(CC1)CN(c1ccncc1)C2
CC(C)C[C@H](NC(=O)NCCc1ccc(Cl)cc1)C(=O)O 0.4%
COc1ccc(Cn2cccc(NC(=O)Nc3ccc(C#N)cc3)c2=O)cc1 -2.6%
CC1COC2C(O1)N(S(C)(=O)=O)CCN2S(C)(=O)=O (centres undefined) -5.1%
O=C(c1ccc(O)cc1)c1ccc(C(=O)O)c(C(=O)O)c1 -2.9%
COc1ccccc1NC(=O)C1=C(C)Nc2nnnn2C1c1cccc(Br)c1 (centres undefined) -0.8%
COc1ccc2nc(N3CCCC(O)C3)c(C#N)cc2c1 (centres undefined) -8.3%
CC(=O)Oc1ccccc1C(=O)Nc1ncc([N+](=O)[O-])s1 -1.5%
CC(C)NC(=O)N1CCCC2(CCN(C(=O)c3cccn3C)CC2)C1 8.1%
C/C=C1\C(=O)C[C@@H]2[C@@H]3CCC4=CC(=O)CC[C@@]4(C)[C@H]3CC[C@@]12C -6.3%
O=C1N(Cc2ccc3c(c2)OCO3)c2ccccc2C1(O)c1c[nH]c2ccccc12 (centres undefined)
Cc1ccc(N2C(=O)c3oc4ccccc4c(=O)c3C2c2cccnc2)nc1 (centres undefined) -4.1%
O=S(=O)(Nc1nccs1)c1ccc2c(c1)OCCO2 7.6%
CC1Cc2nc(SCC(=O)Nc3ccccc3F)n(C)c(=O)c2S1 (centres undefined) -4.2%
COc1ccc(-n2c(=O)c(-c3cn(C)c4ccccc34)nc3cnc(OC)nc32)cc1 -4%
c1ccc(Cc2nn3c(Cn4cnc5ccccc54)nnc3s2)cc1 -6.2%
CC1=C2C(=O)OC(c3ccoc3)C2(C)CCC1 (centres undefined) -5%
COc1cc(=O)[nH]c(=O)n1C(=O)Cc1ccccc1 -6%
N#Cc1c(NC(=O)CSc2nc3ccccc3c(=O)n2Cc2ccco2)sc2c1CCCC2 -1.2%
Cc1cc(C)cc(N(CC(=O)NCC2CCCO2)S(=O)(=O)c2c(C)noc2C)c1 (centres undefined) 1.2%
CCOC(=O)CC1C(=O)NCCN1C(=O)COc1ccc(Br)cc1C (centres undefined) -2.6%
O=c1[nH]c(=O)c2nc3ccccc3nc2[nH]1 -12.6%
Oc1ccccc1CNCc1ccccc1O -9.4% [at 11.4 µM]
O=C(O)CC(C(=O)O)C(CC(=O)O)C(=O)O (centres undefined) -4%

Potency, active:
CCN1CCCC1CNC(=O)c1cc2c(=O)n(C)c3ccccc3c2n1C (centres undefined) 25.1 µM
C/C(=C\c1ccco1)C1Nc2cccc3cccc(c23)N1 3.16 µM
